# Data: PubChem BioAssay AID686970 (National Center for Advancing Translational Sciences (NCATS), 2013)
# About 6,000 (1.7%) of roughly 360,000 compounds were called active. A call without a number means that no potency is given here. About 8% were inconclusive and are not listed. Calls follow the shape of the dose curve; as a rule, active = well fitted cell-killing curve with a large enough effect; inconclusive = small, poorly fitted or top-dose-only effect, or effect the other way; inactive = flat fitted curve, though single readings scatter. This excerpt belongs to a sample that is enriched for actives.
# Experiment: qHTS for induction of synthetic lethality in tumor cells producing 2HG: qHTS for the HT-1080-NT fibrosarcoma cell line;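 also: NT is the 2HG producing partner of a matched IDH1 knockdown line; nearly all actives have a fitted effect of over 55% in size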
# Details: HT-1080-NT fibrosarcoma viability, CellTiter-Glo ATP luminescence, 48 h; series mostly up to 46.1 µM
# How it was run: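 A 48-hour cytotoxicity screen used HT-1080-NT cells plated 2 hours before compound delivery. ATP-based CellTiter-Glo luminescence measured viability, normalized to DMSO and no-cell controls.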
# Potency is read from the fitted curve at half-maximal effect.
SMILES,Potency,"activity, negative = less viability"
Cc1cc(C)n2c(NCc3ccccc3)c(CC(C)C)nc2n1,inactive,
CCOC(=O)N1CCN(S(=O)(=O)c2ccc(Br)cc2)CC1,inactive,
Cc1cc(C)c2c(=O)n3c(nc2c1)C(CC(C)C)NC(=O)c1cc2ccccc2cc1-3 (stereo not drawn),inactive,
COc1ccccc1-c1cc2nc(NCc3cccc(Cl)c3)ccn2n1,inactive,
N#Cc1c(-c2cccs2)nc(SCC(=O)c2ccc(Br)cc2)[nH]c1=O,inactive,
COCCSc1nnc(NC(=O)CCS(=O)(=O)Cc2ccccc2)s1,inactive,
O=C1[C@H]2[C@@H](c3ccc(C(F)(F)F)cc3)N[C@]3(CCCN(Cc4ccc(Cl)cc4)C3=O)[C@H]2C(=O)N1Cc1ccccc1,inactive,
O=C(NN=Cc1ccccc1O)NN=Cc1ccccc1O,8.2 µM (active),
COc1ccc2c(c1)CCCO[C@]21O[C@H](CCO)C[C@H](O)[C@H]1O,inactive,
CC1(C(=O)NS(=O)(=O)c2cccs2)CCN1C(=O)Cc1ccc(-c2ccccc2)cc1 (stereo not drawn),inactive,
CCN(CC(=O)Nc1ccc(NC(C)=O)cc1)C(=O)C1CC(=O)N(c2ccc3c(c2)OCCO3)C1 (stereo not drawn),inactive,
Cc1ccc(OS(=O)Nc2cccc3nccnc23)cc1 (stereo not drawn),11.2 µM (active),
CCN(C(=O)Nc1cccc2ccccc12)c1ccccc1,inactive,
NC(CSC(c1ccccc1)(c1ccccc1)c1ccc(-c2ccccc2)cc1)C(=O)O (stereo not drawn),inactive,
COc1ccc2sc(-c3ccc(S(C)(=O)=O)cc3)c(-c3ccc(C(N)=O)cc3)c2c1,inactive,
O=C(NCCOc1ccccc1)N1[C@H]2CC[C@@H]1C=C(c1ccc(F)cc1OCc1ccccc1)C2,inactive,
CC(C)C1Cc2[nH][nH]c(=O)c2C(c2ccc(Cl)cc2)O1 (stereo not drawn),inactive,
CCOC(=O)[C@]12CCCC=C1N(Cc1ccc3c(c1)OCO3)C(=O)[C@H](CC(=O)NCc1cccs1)C2,inactive,
O=C(Nc1ccc2c(c1)[C@@H]1C[C@@H](CC(=O)N3CCCCC3)O[C@@H](CO)[C@@H]1O2)NC1CCCCC1,inactive,
O=C(CCCN1CCc2[nH]c3ccc(F)cc3c2C1)c1ccc(F)cc1,18.4 µM (active),
CCCNC(=O)C1(C)CCN(C(=O)c2ccc(F)cc2Cl)C1 (stereo not drawn),inactive,
COC(=O)C[C@@H]1C=C[C@@H](NC(=O)c2cccnc2)[C@@H](CO)O1,inactive,
Oc1c(Cl)cc(Cl)c(Cl)c1Cc1c(O)c(Cl)cc(Cl)c1Cl,5.8 µM (active),
COc1ccc(-c2nc3cnccn3c2NC2CCCCC2)cc1-c1cccc(Cl)c1,18.4 µM (active),
COc1ccc(NC(=O)C(Br)C(C)C)cc1 (stereo not drawn),inactive,

SMILES,Potency,"activity, negative = less viability"
COC(=O)Cc1ccc(OC2(C)CCN(Cc3ccc4c(c3)OCCO4)C2)cc1 (stereo not drawn),inactive,
COc1cccc(/C=N/NC(=O)CNC(=O)c2ccc(S(=O)(=O)N3CCOCC3)cc2)c1OC,inactive,
O=C(NCc1ccc(Cl)cc1)C1CCN(S(=O)(=O)c2cccs2)CC1,inactive,
Cc1cc(Br)ccc1NC(=O)CCCOc1cc(=O)n(C)c2ccccc12,inactive,
CCn1cc(CN2CCC(C(=O)Nc3cccc(-c4cccc(Cl)c4)c3)CC2)cn1,14.6 µM (active),
CC(OC(=O)c1ccc(Cl)cc1O)C(=O)NCCC1=CCCCC1 (stereo not drawn),inactive,
Cc1ccccc1NC(=O)Cc1nc(COC(=O)c2ccc(C(F)(F)F)cc2)cs1,inactive,
CNC(=O)C[C@H]1C(=O)N(Cc2ccccc2)C[C@@H]1CSC,inactive,
NC(=O)Cn1cc(/C=N\NS(=O)(=O)c2ccccc2)c2ccccc21,inactive,
Cc1ccc(O)c(CNc2nc3ccccc3[nH]2)c1,inactive,
COc1cc(/C=N/NC(=O)c2cc(-c3ccccc3C)nc3ccccc23)cc(OC)c1O,inactive,
COc1ccccc1NC(=O)C1=C(C)Nc2nc3ccccc3n2C1c1cccs1 (stereo not drawn),7.31 µM (active),
O=C(CC(CC(=O)c1ccccc1)c1ccco1)c1ccccc1,inactive,
CCOc1ccc2[nH]c(=S)sc2c1,inactive,
COc1ccccc1N1CCN(C(=O)c2cc(=O)c3cc(C)cc(C)c3o2)CC1,0.0206 µM (active),
CC(=O)Nc1ccc(Nc2c3ccccc3nc3ccccc23)cc1,14.6 µM (active),
COc1ccc(CNC(=O)C(Cc2ccccc2)n2cccc2)cc1 (stereo not drawn),inactive,
CN(Cc1ccccc1)C(=O)CCC1CCN(C(=O)c2ccco2)CC1,inactive,
CC(C)C[C@H]1CNC(=O)C(=O)N1C[C@@H]1CCCN1C[C@H](Cc1ccccc1)N1C[C@H](CC(C)C)N(CC2CCCCCC2)C(=O)C1=O,inactive,
Cc1nnnn1/C(=C\c1ccccc1)C(=O)OCC(=O)N1CC2(C)CC1CC(C)(C)C2 (stereo not drawn),23.1 µM (active),
COC(=O)C1C(=O)c2c([nH]c(C(=O)OCCSC)c2C)CC1C (stereo not drawn),inactive,
COc1ccc(C(=O)NN(C)c2nc(-c3ccccc3)cc(C)c2S(C)(=O)=O)cc1,inactive,
C[C@@H]1CN([C@@H](C)CO)C(=O)c2cc(Br)cnc2O[C@@H]1CN(C)C(=O)C1CCCCC1,inactive,
CN1OC[C@@H]2CN(C(=O)c3cccc4ccccc34)[C@H](c3ccc(N4CCCCC4)cc3)C[C@@H]21,inactive,
O=C(Nc1ccccc1)c1ccccc1Br,inactive,

SMILES,Potency,"activity, negative = less viability"
COc1ccc(N/N=C2/CCCCC2=O)cc1,1.26 µM (active),
CC1(C(=O)Nc2cccc3c2CCCC3)CCN1C(=O)C1(c2ccccc2)CC1 (stereo not drawn),inactive,
C[C@@H]1CN([C@@H](C)CO)C(=O)CCCn2nncc2CO[C@H]1CN(C)Cc1ccc(C(F)(F)F)cc1,inactive,
CCOc1ccccc1N1CCN(C(=O)COc2ccc3c(C)cc(=O)oc3c2)CC1,inactive,
Cc1ccc(C)c(NC(=O)c2ccc3nccnc3c2)c1,inactive,
C[N+](C)(C)CCNC(=O)c1c[nH]c2ccccc12,inactive,
CC(NC(=O)c1ccccc1F)c1cccc2ccccc12 (stereo not drawn),inactive,
Cc1c2cnn(CC(=O)NCCCN3CC(C)CC(C)C3)c(=O)c2c(C)n1Cc1ccc(Cl)cc1 (stereo not drawn),23.1 µM (active),
CCCCNC(=O)CSc1nc2n[nH]c(C)c2c(=N)n1-c1cccc(Cl)c1C,,1.53% [at 9.24 µM] (inactive)
CCC1OC(C2CC2)CC2=C1C(=O)OC(C)(C)O2 (stereo not drawn),inactive,
CC(=O)C1=CCC(c2ccccc2)N(S(=O)(=O)c2ccc(C)cc2)C1 (stereo not drawn),inactive,
CCOc1ccccc1NC(=O)Cn1nnc(C(=O)NCc2cccs2)c1N,0.461 µM (active),
COc1ccc(Sc2ccc(NC(=O)c3cccc(Cl)c3)cc2C#N)cc1,inactive,
CN1OC[C@@H]2CN(S(=O)(=O)c3cccc4ccccc34)[C@H](c3ccc(N4CCCCC4)cc3)C[C@@H]21,inactive,
CCN(CC)CCCSc1nc2ccccc2s1,inactive,
COc1ccc(CNC(=O)[C@H](Cc2c[nH]c3ccccc23)NC(C)=O)cc1OC,inactive,
CC1=CC(C)(C)NC(=S)N1NC(=O)c1ccccc1Cl,inactive,
CCCCn1nnnc1C(c1ccccc1)N1CCN(c2ccccc2OC)CC1 (stereo not drawn),inactive,
CC(=O)c1ccc(Nc2nc(C(N)c3ccccc3Cl)cs2)cc1 (stereo not drawn),inactive,
CCCNC(=O)C1(C)CCN(C(=O)c2ccccc2OC(F)(F)F)C1 (stereo not drawn),inactive,
Cc1cc(C)n(CC(O)CN(c2ccccc2)S(=O)(=O)c2ccc3ccccc3c2)n1 (stereo not drawn),inactive,
COc1cc2ccc(C(C)=O)c(O)c2cc1OC,inactive,
Cc1[nH]n(-c2ccc(Cl)cc2)c(=O)c1/C=N/n1c(C)nc2ccccc2c1=O,23.1 µM (active),
OC[C@@H]1CN(Cc2ccc(-c3ccccc3)cc2)C[C@H](n2cnc3c(NC4CCCC4)ncnc32)O1,9.2 µM (active),
CC(C)C[C@@H]1COc2cc(N3CCC[C@@H]3CO)ccc2S(=O)(=O)N1,inactive,

SMILES,Potency,"activity, negative = less viability"
Cc1ccccc1N(C(=O)CNC(=O)c1cccs1)C(C(=O)NC1CCCC1)c1ccncc1 (stereo not drawn),inactive,
CC1Cc2[nH][nH]c(=O)c2C(C2CC2)O1 (stereo not drawn),inactive,
COC(=O)C[C@H]1C=C[C@H](NC(=O)c2ccc(F)cc2)[C@@H](CO)O1,inactive,
COc1cccc2sc(N(CCCN(C)C)C(=O)C(c3ccccc3)c3ccccc3)nc12,20.6 µM (active),
CC(Sc1ccc(S(=O)(=O)N2CCN(C)CC2)cn1)C(=O)NC1CCCC(C)C1C (stereo not drawn),inactive,
COc1ccccc1NC(=O)[C@H](COCc1ccccc1)NC(=O)OC(C)(C)C,inactive,
Cc1cccc(NS(=O)(=O)c2ccc(-c3cnc(C4CC4)o3)cc2)c1,5.17 µM (active),
CC(=NNC(=S)N1CCCCCC1)c1ccccn1,inactive,
O=[N+]([O-])c1ccc(CN2CC(N3CCC(c4ccccc4)CC3)CS2(=O)=O)cc1 (stereo not drawn),inactive,
COc1ccccc1CCNS(=O)(=O)c1cn(C)nc1C,inactive,
OC(CNCC1CCCO1)Cn1c2ccc(Br)cc2c2cc(Br)ccc21 (stereo not drawn),20.6 µM (active),
CN(C)CCCN(C(=O)c1ccc(S(=O)(=O)N2CCCCCC2)cc1)c1nc2ccc(Br)cc2s1,18.4 µM (active),
O=C(COc1ccc(S(=O)(=O)N2CCCC2)cc1[N+](=O)[O-])N1CCCCC1,inactive,
CCCCN(C=O)c1c(CC)nc2c(OCc3ccccc3C(=O)OC)cccn12,inactive,
CC1(C(=O)Nc2cccc3cccnc23)CCN1C(=O)CCC1CCCC1 (stereo not drawn),inactive,
Cc1ccccc1OS(=O)(=O)c1cccc([N+](=O)[O-])c1,inactive,
C=CC(=O)OCCOCCOCCOCCOC(=O)C=C,20.6 µM (active),
O=c1c2ccccc2ncn1/N=C/c1ccccc1,inactive,
COc1ccc(NC(=O)CCCOc2ccc(C(C)=O)cc2)cc1S(=O)(=O)N1CCCCC1,inactive,
CCNC(=O)c1ccc(OCC(=O)Nc2ccc(F)cc2)c(OC)c1,inactive,
O=C(Nc1nnc(SCc2c(Cl)cccc2Cl)s1)c1cccc([N+](=O)[O-])c1,inactive,
Cc1ccccc1S(=O)(=O)NC(=O)C1(C)CCN1C(=O)Cc1ccc(Cl)cc1Cl (stereo not drawn),inactive,
O=C(CC[C@H]1O[C@@H](n2ccc(=O)[nH]c2=O)[C@H](O)[C@@H]1O)N[C@H](Cc1ccccc1)C(=O)NCc1ccco1,inactive,
